Inconclusive results are not listed. Values without a mark were called inactive. Activity calls are given as the source filed them. Unless noted, calls follow the shape of the dose curve; as a rule, active = well fitted curve in the direction sought with a large enough effect in the repeat runs; inconclusive = weak or mixed curves; inactive = no such curve, though single readings can be large; an effect the other way counts as inactive or inconclusive.
tested on: not listed separately; experiment: qHTS assay to identify small molecule that activate the aryl hydrocarbon receptor (AhR) signaling pathway - cell viability counter screen (AID 743086); conditions: HepG2-AhR-luc viability, CellTiter-Fluor, 24 h; series mostly up to 70.3 µM; viability change, negative = cytotoxic: at the top concentration;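 also: HepG2 liver cells carrying the AhR DRE luciferase reporter; nearly all actives have a fitted effect of over 45% in size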
Summary of the method: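 Cytotoxicity counter screen: CellTiter-Fluor signal (30 min, 37 C) in 4000 HepG2 cells/well carrying the DRE-luciferase reporter, following 24 h compound exposure at 37 C.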
% is scaled to controls: 0 for no effect and ±100 for the full control effect.

| SMILES | viability change, negative = cytotoxic |
| --- | --- |
| CC(C)NCC(O)c1cc(O)cc(O)c1 (stereo unspecified) | 25.5% |
| CCN1CCC[C@H]1CNC(=O)c1c(OC)ccc(Br)c1OC | 6.93% |
| CCCC(=O)OCC | -1.83% |
| Cc1cc(CC(=O)O)c(C)n1-c1ccc(Cl)cc1 | -3.42% |
| COc1ccc2[nH]c(S(=O)Cc3ncc(C)c(OC)c3C)nc2n1 (stereo unspecified) | -11.3% |
| CC(C)(C)c1ccc(S)cc1 | 8.38% |
| CC(C)(C)c1cc(CO)cc(C(C)(C)C)c1O | -1.79% [at 95 µM] |
| CC(C)CC=O | -2.08% |
| COc1cc(C(C)(C)C)c(O)c(C(C)(C)C)c1 | 0.941% |
| O=S(=O)(O)c1ccc(O)c2ncccc12 | 8.19% |

molecular target: Peroxisome proliferator-activated receptor gamma (Homo sapiens) (UniProt P37231); experiment: qHTS assay to identify small molecule agonists of the peroxisome proliferator-activated receptor gamma (PPARg) signaling pathway (AID 743094; active = well fitted activation curve with a large enough effect in the signal ratio in the repeat runs, not every such curve was filed as active; the % refers to the signal ratio); conditions: HEK293H PPARg-UAS-bla, beta-lactamase FRET ratio, 17 h; series mostly up to 57 µM; activation: at the top concentration
Sequence (P37231 whole entry, looked up): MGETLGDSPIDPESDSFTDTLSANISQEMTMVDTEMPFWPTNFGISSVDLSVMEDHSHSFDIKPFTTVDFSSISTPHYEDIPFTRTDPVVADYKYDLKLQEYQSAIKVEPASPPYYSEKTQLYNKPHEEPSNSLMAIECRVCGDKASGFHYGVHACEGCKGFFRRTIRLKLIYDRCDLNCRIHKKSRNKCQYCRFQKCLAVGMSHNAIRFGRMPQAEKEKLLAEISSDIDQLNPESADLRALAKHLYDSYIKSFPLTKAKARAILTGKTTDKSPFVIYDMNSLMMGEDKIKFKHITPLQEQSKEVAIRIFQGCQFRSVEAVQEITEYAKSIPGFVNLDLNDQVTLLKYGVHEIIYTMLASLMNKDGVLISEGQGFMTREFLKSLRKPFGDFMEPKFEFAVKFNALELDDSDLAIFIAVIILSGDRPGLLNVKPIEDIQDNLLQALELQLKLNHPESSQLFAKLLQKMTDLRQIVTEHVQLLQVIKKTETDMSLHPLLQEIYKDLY
Summary of the method: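 Agonism was assessed in a beta-lactamase reporter system, HEK293H cells with a stably integrated UAS-bla construct under PPARg control; the 17 h treatment at 37C preceded a 1 h room-temperature FRET substrate read.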

| SMILES | activation |
| --- | --- |
| O=C1[C@H](CC[C@H](O)c2ccc(F)cc2)[C@@H](c2ccc(O)cc2)N1c1ccc(F)cc1 | -6.98% |
| CC(=O)c1ccc2c(c1)[C@H](NC(=O)c1ccc(F)cc1)[C@@H](O)C(C)(C)O2 | -0.699% |
| CCOc1ccc2[nH]cc(C(=O)NCc3ccccc3)c(=O)c2n1 | -7.26% |
| Oc1ccc(Sc2ccc(O)cc2)cc1 | -10.2% |
| N#Cc1cc2ccccc2c2ccccc12 | 0.981% [at 78.9 µM] |
| CCN(CC)C(C)CN1c2ccccc2Sc2ccccc21 (stereo unspecified) | -8.97% [at 26.2 µM] |
| Cc1ccc2c(ccc3ccccc32)c1 | -6.4% [at 78.9 µM] |
| CC(Cc1cccc(C(F)(F)F)c1)NCCOC(=O)c1ccccc1 (stereo unspecified) | -7.05% |
| CN1CCC(OC(c2ccccc2)c2ccccc2)CC1 | -7.41% [at 26.2 µM] |
| O=C(Cl)c1c(Cl)cccc1Cl | 6.69% [at 78.9 µM] |
| COc1ccc(C(C)=O)cc1 | 3.13% [at 78.9 µM] |
| CCCCCCCC/C=C\CCCCCCCC(N)=O | 4.64% |
| O=C1CCCCCO1 | -0.46% [at 78.9 µM] |
| COC(Cc1ccccc1)OC | 1.71% |
| O=[N+]([O-])c1cc[n+]([O-])cc1 | -7.78% |
| CC1(C)CCC(C)(C)c2cc(NC(=O)c3ccc(C(=O)O)cc3)ccc21 | -11.2% |
| CC(=O)c1c(C)c([N+](=O)[O-])c(C(C)(C)C)c([N+](=O)[O-])c1C | 7.64% |
| CC(=O)O[C@H]1C[C@@H]2CC[C@@H]3[C@H](CC[C@@]4(C)[C@H]3C[C@H]([N+]3(C)CCCCC3)[C@@H]4OC(C)=O)[C@@]2(C)C[C@@H]1N1CCCCC1 | 2.52% |
| CN(C)CC[C@@H](c1ccc(Br)cc1)c1ccccn1 | -4.06% |
| CC(C)NCC(O)c1cc(O)cc(O)c1 (stereo unspecified) | 2.76% |
| CCN1CCC[C@H]1CNC(=O)c1c(OC)ccc(Br)c1OC | -0.0248% |
| CCCC(=O)OCC | 0.39% |
| CC(C)(C)c1ccc(S)cc1 | -8.39% |
| CCN(CC)CCOc1ccc2c(c1)C(=O)c1cc(OCCN(CC)CC)ccc1-2 | 2.55% |
| CC(C)(C)c1cc(CO)cc(C(C)(C)C)c1O | -7.47% [at 78.9 µM] |
| CC(C)CC=O | -0.254% |
| COc1cc(C(C)(C)C)c(O)c(C(C)(C)C)c1 | -2.46% |
| O=S(=O)(O)c1ccc(O)c2ncccc12 | -9.49% |

molecular target: Peroxisome proliferator-activated receptor gamma (Homo sapiens) (UniProt P37231); experiment: qHTS assay to identify small molecule antagonists of the peroxisome proliferator-activated receptor gamma (PPARg) signaling pathway (AID 743191; calls by dose curve; also: nearly all actives have a fitted effect of over 30% in size; also: potency is read from the fitted curve at half-maximal effect); conditions: HEK293H PPARg-UAS-bla, beta-lactamase ratio, antagonist, 17 h; series mostly up to 62.6 µM; ratio activity, negative = inhibition: at the top concentration
Summary of the method: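 Beta-lactamase reporter under UAS control in HEK293H PPARg-bla cells; compound treatment 17 h at 37C. Read-out: fluorescence intensity after 1 h room-temperature incubation with LiveBLAzer B/G FRET substrate.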

| SMILES | ratio activity, negative = inhibition | Potency |
| --- | --- | --- |
| CCOc1ccc2[nH]cc(C(=O)NCc3ccccc3)c(=O)c2n1 | 2.76% | – |
| Oc1ccc(Sc2ccc(O)cc2)cc1 | – | 16.2 µM (active) |
| CCN(CC)C(C)CN1c2ccccc2Sc2ccccc21 (stereo unspecified) | -20.7% | – |
| COc1ccc(C(C)=O)cc1 | -5.32% [at 81.1 µM] | – |
| O=C1CCCCCO1 | 1.93% [at 81.1 µM] | – |
| COC(Cc1ccccc1)OC | -7.49% | – |
| CC(=O)c1c(C)c([N+](=O)[O-])c(C(C)(C)C)c([N+](=O)[O-])c1C | 7.06% | – |
| CC(=O)O[C@H]1C[C@@H]2CC[C@@H]3[C@H](CC[C@@]4(C)[C@H]3C[C@H]([N+]3(C)CCCCC3)[C@@H]4OC(C)=O)[C@@]2(C)C[C@@H]1N1CCCCC1 | -0.137% | – |
| CN(C)CC[C@@H](c1ccc(Br)cc1)c1ccccn1 | 1.51% | – |
| CCCC(=O)OCC | 3.62% | – |
| CCN(CC)CCOc1ccc2c(c1)C(=O)c1cc(OCCN(CC)CC)ccc1-2 | 9.82% | – |
| O=S(=O)(O)c1ccc(O)c2ncccc12 | 2.76% | – |

tested on: not listed separately; experiment: qHTS assay to identify small molecule antagonists of the peroxisome proliferator-activated receptor gamma (PPARg) signaling pathway - cell viability counter screen (AID 743194); conditions: PPARg-bla HEK293H viability, CellTiter-Glo luminescence, 17 h, co-treated with 50 nM rosiglitazone; series mostly up to 62.6 µM; activity change, negative = cytotoxicity: at the top concentration; also: nearly all actives have a fitted effect of over 55% in size; also: potency is read from the fitted curve at half-maximal effect
Summary of the method: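 Viability was measured as CellTiter-Glo luminescence in GeneBLAzer PPARg UAS-bla HEK293H cells. These cells had been exposed 17 h at 37 C to compounds together with rosiglitazone at 50 nM final, with the beta-lactamase readout taken in the same wells.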

| SMILES | activity change, negative = cytotoxicity | Potency |
| --- | --- | --- |
| O=C1[C@H](CC[C@H](O)c2ccc(F)cc2)[C@@H](c2ccc(O)cc2)N1c1ccc(F)cc1 | 0.564% | – |
| CC(=O)c1ccc2c(c1)[C@H](NC(=O)c1ccc(F)cc1)[C@@H](O)C(C)(C)O2 | 18.6% | – |
| CCOc1ccc2[nH]cc(C(=O)NCc3ccccc3)c(=O)c2n1 | 25.5% | – |
| Oc1ccc(Sc2ccc(O)cc2)cc1 | -22% | – |
| N#Cc1cc2ccccc2c2ccccc12 | -23.5% [at 81.1 µM] | – |
| CC(C)(Oc1ccc(Cl)cc1)C(=O)OCCCOC(=O)C(C)(C)Oc1ccc(Cl)cc1 | 0.422% | – |
| CCN(CC)C(C)CN1c2ccccc2Sc2ccccc21 (stereo unspecified) | -23.7% | – |
| CN1CCC(OC(c2ccccc2)c2ccccc2)CC1 | 0.768% | – |
| O=C(Cl)c1c(Cl)cccc1Cl | -0.784% [at 81.1 µM] | – |
| CNCC[C@@H](Oc1ccccc1C)c1ccccc1 | -16% | – |
| COc1ccc(C(C)=O)cc1 | -15.2% [at 81.1 µM] | – |
| CCCCCCCC/C=C\CCCCCCCC(N)=O | 7.13% | – |
| O=C1CCCCCO1 | 0.504% [at 81.1 µM] | – |
| C=CC(C)(CCC=C(C)C)OC(=O)c1ccccc1 (stereo unspecified) | -21.1% | – |
| O=C(O)c1cn(C2CC2)c2cc(Cl)c(F)cc2c1=O | 16.7% | – |
| Oc1ccc(O)c2c(O)cccc12 | 0.454% | – |

| SMILES | activity change, negative = cytotoxicity | Potency |
| --- | --- | --- |
| CC1(C)CCC(C)(C)c2cc(NC(=O)c3ccc(C(=O)O)cc3)ccc21 | -0.281% | – |
| CC(=O)N(CC(=O)N(C)C)c1ccccc1 | 3.52% | – |
| CC(=O)c1c(C)c([N+](=O)[O-])c(C(C)(C)C)c([N+](=O)[O-])c1C | -7.47% | – |
| CC1CCc2cc(F)cc3c(=O)c(C(=O)O)cn1c23 (stereo unspecified) | -0.305% | – |
| CC(=O)O[C@H]1C[C@@H]2CC[C@@H]3[C@H](CC[C@@]4(C)[C@H]3C[C@H]([N+]3(C)CCCCC3)[C@@H]4OC(C)=O)[C@@]2(C)C[C@@H]1N1CCCCC1 | -10.5% | – |
| CC(C)NCC(O)c1cc(O)cc(O)c1 (stereo unspecified) | 13.5% | – |
| CCN1CCC[C@H]1CNC(=O)c1c(OC)ccc(Br)c1OC | 7.67% | – |
| CCCC(=O)OCC | 3.77% | – |
| Cc1cc(CC(=O)O)c(C)n1-c1ccc(Cl)cc1 | 11.4% | – |
| CC(C)(C)c1ccc(S)cc1 | 9.59% | – |
| CCN(CC)CCOc1ccc2c(c1)C(=O)c1cc(OCCN(CC)CC)ccc1-2 | – | 29.8 µM (active) |
| CC(C)(C)c1cc(CO)cc(C(C)(C)C)c1O | 3.03% [at 81.1 µM] | – |
| COc1cc(C(C)(C)C)c(O)c(C(C)(C)C)c1 | -2% | – |
| Nc1ccc(C(=O)N2CC3CC(CN(Cc4ccccc4)C3)C2)cc1 | 4.55% | – |
| O=S(=O)(O)c1ccc(O)c2ncccc12 | -5.4% | – |

— PubChem BioAssay (Tox21)
